Screening results as filed in PubChem BioAssay.
NPC1 prom act – qHTS Assay for NPC1 Promoter Activators. Potency, µM (titrated, usually from 9.22 µM), usual class: activators. actives 2.4% (n = 320,000). Huh7 NPC1 promoter luciferase reporter, 24 h. AID 485313, 2010; note: nearly all actives have a fitted effect of over 60% in size
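NPC1 promoter–luciferase Huh7 cells; 24 h compound; luminescence.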
FLuc counter – qHTS profiling assay for firefly luciferase inhibitor/activator using purifed enzyme and Km concentrations of substrates (counterscreen for miR-21 project); purified FLuc, Km substrates, luminescence inhibition; actives 6.9% (n = 360,000); AID 588342, 2011; Luciferin 4-monooxygenase (Photinus pyralis), P08659; Potency, µM (highest dose often 57.5 µM), most hits filed as inhibitors; note: nearly all actives have a fitted effect of over 55% in size
Target sequence (P08659 whole entry, looked up): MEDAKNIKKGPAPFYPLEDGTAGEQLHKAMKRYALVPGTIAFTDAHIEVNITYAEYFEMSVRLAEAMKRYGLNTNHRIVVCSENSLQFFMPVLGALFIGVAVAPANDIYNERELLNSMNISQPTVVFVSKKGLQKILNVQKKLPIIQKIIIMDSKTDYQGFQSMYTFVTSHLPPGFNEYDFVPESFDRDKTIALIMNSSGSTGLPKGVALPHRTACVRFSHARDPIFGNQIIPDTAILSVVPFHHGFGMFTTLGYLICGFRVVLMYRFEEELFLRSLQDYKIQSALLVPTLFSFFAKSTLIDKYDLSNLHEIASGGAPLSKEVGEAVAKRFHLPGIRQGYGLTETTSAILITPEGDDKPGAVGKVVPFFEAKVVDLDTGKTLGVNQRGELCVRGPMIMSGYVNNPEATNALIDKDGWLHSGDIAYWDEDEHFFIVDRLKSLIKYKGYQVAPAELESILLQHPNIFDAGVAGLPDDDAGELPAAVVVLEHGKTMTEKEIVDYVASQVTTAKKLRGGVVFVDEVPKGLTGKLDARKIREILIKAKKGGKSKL
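Biochemical qHTS of compounds, final roughly 60 µM downward over six points, against 10 nM purified firefly luciferase using Km concentrations of substrates (10 uM D-luciferin, 10 uM ATP) in Tris acetate pH 7.5 buffer; luminescence output.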
SMN2 splice up – qHTS Assay for Enhancers of SMN2 Splice Variant Expression. HEK293 SMN2-luciferase splicing reporter, luminescence, 30-36 h. Potency, µM (top dose mostly 46.1 µM), most hits filed as activators. AID 1458, 2008. actives 2.8% (n = 210,000); note: nearly all actives have a fitted effect of over 55% in size
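HEK293 cells carry an SMN2 minigene-luciferase reporter in which exon 7 inclusion puts luciferase in frame. Cells were seeded at 2000 cells/well, attached for 10-12 hours, then exposed to compounds for 30-36 hours at 37C before ONE-Glo luminescence.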
KinaseGlo FLuc – Counterscreen for Luciferase (Kinase-Glo TM) Inhibition. Luciferin 4-monooxygenase (Photuris pensylvanica), Q27757. Kinase-Glo luciferase, ATP luminescence, 8 min. Potency, µM (titrated, usually from 38.3 µM), most hits filed as inhibitors. actives 0.28% (n = 200,000); note: nearly all actives have a fitted effect of over 60% in size
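Light output from Kinase-Glo luciferase with luciferin and 10 uM ATP in 50 mM imidazole pH 7.2, KCl, MgCl2, Tween 20, BSA; compound pin-delivered, 8-min ambient incubation, then luminescence read.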
Rab9 promoter act – qHTS Assay for Rab9 Promoter Activators; Potency, µM (highest dose often 9.22 µM), usual class: activators; actives 2.8% (n = 320,000); Huh7 Rab9 promoter-luciferase reporter, luminescence, 24 h; AID 485297, 2010; note: nearly all actives have a fitted effect of over 60% in size
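Steps: seed 1500 Huh7 Rab9-luc cells per well, rest 2 h at 37 °C; add compound in DMSO; incubate 24 h; add luciferase reagent, 10 min ambient; read luminescence.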
Numbers stand for hits; n = inactive; u = inconclusive; x = not tested or not shown; [ ] = dose if it differs, or a comment. A selection: hits, their analogues and other compounds. The true share with any hit is near 7.3%. Calls come from the whole dose curve; as a rule, active = well fitted curve in the direction sought with a large enough effect; inconclusive = small, poorly fitted or top-dose-only effect, or another doubt; inactive = no such curve, though single readings can be large; an effect the other way counts as inactive or inconclusive.

SMILES	NPC1 prom act	FLuc counter	SMN2 splice up	KinaseGlo FLuc	Rab9 promoter act
Nc1nc2ccc(S(=O)(=O)c3ccc4nc(N)sc4c3)cc2s1	n	n	n	n	n
NS(=O)(=O)c1ccc2nc(NC(=O)CS(=O)(=O)c3ccccc3)sc2c1	n	n	x	x	n
COc1cccc(-c2nc(-c3ccccn3)no2)c1	u	0.34µM	n	7.9µM	0.11µM
COC(=O)c1ccc(NC(=O)C(C)Sc2nc(=O)cc(N)n2CCc2ccccc2)cc1 (centres undefined)	x	n	n	x	x
CC(C)c1nc2ccc(NC(=O)C34CC5CC(CC(C5)C3)C4)cc2[nH]1	n	15µM	n	n	n
Cc1ccc(C(=O)Nc2ccc3c(c2)OCO3)o1	2.8µM	11µM	11µM	u	n[1.84 µM]
CCN(CC)C(=O)Oc1ccc2c(=O)c(-c3ccc(OC)cc3)c(C)oc2c1	n	u	n	n	n
Nc1cccc(Nc2ccccc2)c1	n	n	x	n	n
CN(C)S(=O)(=O)c1cccc(C(=O)Nc2cc(Cl)ccc2O)c1	u	13.5µM	n	n	u
COCCn1c(C)cc(C(=O)CSc2nnnn2C2CCCC2)c1C	0.1µM	0.085µM	x	x	u
CCOc1ccc(C(=O)Nc2ccc3c(c2)OCO3)cc1OCC	n	n	n	n	n
CC(C)(C)c1ccc(C(=O)Nc2ccccc2Cl)cc1	0.794µM	1.9µM	x	n	0.708µM
CCc1ccc(NC(=O)Cn2c(=O)n(-c3cc(OC)c(OC)c(OC)c3)c(=O)c3ccccc32)cc1	x	n	u	x	x
Cc1ccc(C(C)C)c(OCC(=O)Nc2cccc(S(=O)(=O)NC3=NCCCCC3)c2)c1	n	n	x	x	n
CNCCc1cnc(CCC(c2ccccc2)c2ccccc2)[nH]1	n	x	x	x	n
Cc1c(NS(C)(=O)=O)cccc1-c1nc2ccccc2s1	x	8.5µM	x	x	x
Cc1nn(C(=O)COc2ccccc2Br)c(C)c1Sc1ccccc1	x	n	n	x	x
O=C(Nc1nnc(S(=O)(=O)N2CCCc3ccccc32)s1)c1ccccc1Br	x	n	x	x	x
O=C(Nc1ccc2ccccc2n1)C1CCCCC1	1.1µM	6µM	x	x	0.79µM
CCOc1ccc2nc(NC(=O)c3cccnc3)sc2c1	1.58µM	1.51µM	7.94µM	n	0.891µM
O=C(NC1CCCCC1)c1cc2ccccc2cc1O	u	17µM	x	x	n
COc1cc(OC)c2cc(C(=O)N/N=C/c3ccccc3O)[nH]c2c1	n	n	x	x	n
O=C(NC1CCCC1)c1ccc(CSc2nc3cccnc3n2Cc2ccccc2F)cc1	x	n	x	x	x
Cc1ccccc1Cn1c(-c2ccc(=O)[nH]c2)nc2ccccc21	n	n	x	x	n[1.84 µM]
C=C(C)COc1ccc(-c2nc(N)ncc2Oc2ccccc2OC)c(O)c1	n	21µM	n	n	n
SMILES	NPC1 prom act	FLuc counter	SMN2 splice up	KinaseGlo FLuc	Rab9 promoter act
CC(NC(=O)c1c2c(nc3ccccc13)C(=O)N(C1CCCCC1)C2)c1ccccc1 (centres undefined)	x	n	x	x	x
CC(C)C(=O)Nc1cccc(NC(=O)c2ccc(Cl)cc2Cl)c1	n	u	n	n	n
COc1cc(-c2noc(-c3cc(C(C)C)[nH]n3)n2)cc(OC)c1OC	x	n	x	x	x
CN(C)c1ccc(NC(=O)c2cccc(N3C(=O)C4C5C=CC(C5)C4C3=O)c2)cc1 (centres undefined)	1.8µM	11µM	n	n	3.2µM
O=C(OCC(=O)N1CCc2ccccc21)c1ccccc1F	n	4.8µM	x	x	n
O=C(Cc1ccc(F)cc1)NCc1ccc2c(c1)CCN2C(=O)c1ccc(F)cc1	x	n	x	x	x
Cc1c(NC(=S)N/N=C/c2cc([N+](=O)[O-])ccc2O)c(=O)n(-c2ccccc2)n1C	n	27µM	x	x	n
Cc1cccc(Nc2nc(-c3ccc(O)cc3O)cs2)n1	3.16µM	13.5µM	x	x	3.98µM
N#Cc1ccsc1NC(=O)c1cccc([N+](=O)[O-])c1	n	n	n	n	n
OCC1OC(n2cnc3c(Cl)ncnc32)C(O)C1O (centres undefined)	x	x	n	n	x
Cc1c2ccccc2nc2c(F)c(NCCO)c(F)c(F)c12	n	21µM	n	n	n
COC(=O)c1ccc(NC(=O)CSc2nc3cc4ccccc4cc3[nH]2)cc1	x	n	n	x	x
Cc1ccc2c(c1)c1c(c(=O)n(-c3ccccc3)c(=O)n1CC(=O)c1ccc(F)cc1)n2C	x	n	x	x	x
Cc1cc(NC(=O)CSc2ncnc3c2cnn3-c2ccccc2)no1	n	n	n	n	n
Cn1c(SCC(=O)c2ccccc2)nnc1-c1cccc(N)c1	n	24µM	n	n	u
O=C1c2ccccc2-c2nnc(-c3ccc(O)cc3)cc21	0.631µM	0.536µM	6.31µM	11.2µM	0.501µM
Cc1ccc(Cl)cc1N1CCN(C(=O)CCn2c(=O)c3cccn3c3cccnc32)CC1	x	n	x	x	x
COc1ccc(/C(N)=N/OC(=O)CSc2ccccc2)cc1OC	n	24µM	n	n	n
O=C(c1ccc2c(c1)N(Cc1ccc(Cl)cc1)C(=O)c1ccccc1S2=O)N1CCN(c2ccccc2F)CC1 (centres undefined)	x	n	n	x	x
Cc1nc2c(C)cccc2cc1C(=O)N/N=C/c1ccc(C(=O)O)cc1	n	17µM	n	n	n
O=C(NC1CCCCCCC1)c1ccccc1-c1ccccc1	n	n	n	n	n
COc1cccc(-c2noc(-c3cccnc3)n2)c1	3.5µM	5.4µM	20µM	n	2.5µM
CSc1n[nH]c(-c2ccc(C(F)(F)F)cc2)n1	u	17µM	x	x	u
Cn1ccsc1=NC(=O)c1ccc(S(=O)(=O)C(F)F)cc1	u	u	x	x	3.5µM
Cc1cc(Nc2cccc(C(F)(F)F)c2)nc2ccc(NC(=O)c3cncc(Br)c3)cc12	x	n	x	x	x
SMILES	NPC1 prom act	FLuc counter	SMN2 splice up	KinaseGlo FLuc	Rab9 promoter act
Cc1oc(/N=C/c2ccc(O)cc2O)c(C#N)c1C	n	17µM	n	n	n
COc1ccc(C(=O)Nc2ccc(C(=O)NCCc3ccccc3)cc2)cc1	n	n	x	n	n
S=C(Nc1ccccc1)c1ccccn1	3.5µM	8.5µM	u	n	2.8µM
COc1cc(C(=O)Nc2ccc(C(F)(F)F)cc2)ccc1OCC(=O)N1CCOCC1	n	6.7µM	x	x	n
O=C(Nc1ccc(F)c(F)c1)C1CCCCC1	n	n	x	x	n
O=C(Cn1nnc2ccccc21)NCc1ccccc1	2.2µM	13µM	11µM	n	3.2µM
O=C(O)C[C@H]1OCC=C2C[N@@+]3([O-])CC[C@]45c6ccccc6N[C@@H]4[C@@H]1[C@H]2C[C@H]53	x	x	n[9.22 µM]	n[7.66 µM]	x
